According to publication PMC7862700, “An all-to-all approach to the identification of sequence-specific readers for epigenetic DNA modifications on cytosine”:

Columns and labels:
Assay in all cases: DAPPL (digital affinity profiling via proximity ligation, sequencing); 10 mM Tris-HCl pH 7.5, 50 mM NaCl, 1 mM DTT, 4% glycerol, room temperature, 30 min; GST-TFs on glutathione beads, 16-mer random dsDNA library, 0.1% formaldehyde crosslink after washing; high values mean tight binding
Details in all cases: protein: recombinant; tags: N-terminal GST; dsDNA, one strand shown
ELK1 = molecular target: T1, ELK1 (Homo sapiens, UniProt P19419 1-428)
T1 sequence: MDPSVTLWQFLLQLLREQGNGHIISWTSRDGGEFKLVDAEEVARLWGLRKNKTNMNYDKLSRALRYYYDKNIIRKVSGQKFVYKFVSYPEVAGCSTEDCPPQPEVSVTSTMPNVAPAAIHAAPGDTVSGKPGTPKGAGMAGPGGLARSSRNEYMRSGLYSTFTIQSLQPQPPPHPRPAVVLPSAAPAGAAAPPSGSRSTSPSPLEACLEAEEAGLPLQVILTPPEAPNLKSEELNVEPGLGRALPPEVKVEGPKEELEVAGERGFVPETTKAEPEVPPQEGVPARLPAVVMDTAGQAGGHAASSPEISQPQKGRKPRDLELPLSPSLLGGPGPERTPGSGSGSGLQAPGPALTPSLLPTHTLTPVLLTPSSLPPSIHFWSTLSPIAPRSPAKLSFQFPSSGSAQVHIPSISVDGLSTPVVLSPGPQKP
How it was run: (§1)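 Pools were built from human transcription factors expressed in yeast as GST fusions, captured on glutathione beads and DNA-barcoded, along with a tag-only sample. Incubation with 200 nmole of a 16-mer random double-stranded DNA library lasted 30 min at room temperature in Tris/NaCl/DTT/glycerol buffer, and was followed by washing, 0.1% formaldehyde crosslinking, proximity ligation, PCR amplification and Illumina NextSeq500 sequencing. Binding signal is the quotient of each hexamer's read frequency for a factor and its frequency for the tag-only sample.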

GABPA = molecular target: T2, GABPA (Homo sapiens, UniProt Q06546 1-454)
T2 sequence: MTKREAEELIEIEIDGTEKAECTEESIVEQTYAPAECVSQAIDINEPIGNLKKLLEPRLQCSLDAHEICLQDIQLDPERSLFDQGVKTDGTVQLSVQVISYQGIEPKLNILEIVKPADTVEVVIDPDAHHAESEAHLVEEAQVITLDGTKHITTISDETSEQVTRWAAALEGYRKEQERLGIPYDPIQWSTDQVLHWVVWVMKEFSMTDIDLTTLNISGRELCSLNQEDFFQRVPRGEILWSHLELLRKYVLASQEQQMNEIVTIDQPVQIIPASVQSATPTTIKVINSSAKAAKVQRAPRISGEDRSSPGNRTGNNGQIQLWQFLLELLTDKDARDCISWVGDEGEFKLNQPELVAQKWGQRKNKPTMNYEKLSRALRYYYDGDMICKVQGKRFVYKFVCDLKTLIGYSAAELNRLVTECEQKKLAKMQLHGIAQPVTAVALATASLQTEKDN
How it was run: as §1

ELF4 = ELF4 (Homo sapiens, UniProt Q99607 1-663)
Sequence of ELF4 (Q99607 whole entry): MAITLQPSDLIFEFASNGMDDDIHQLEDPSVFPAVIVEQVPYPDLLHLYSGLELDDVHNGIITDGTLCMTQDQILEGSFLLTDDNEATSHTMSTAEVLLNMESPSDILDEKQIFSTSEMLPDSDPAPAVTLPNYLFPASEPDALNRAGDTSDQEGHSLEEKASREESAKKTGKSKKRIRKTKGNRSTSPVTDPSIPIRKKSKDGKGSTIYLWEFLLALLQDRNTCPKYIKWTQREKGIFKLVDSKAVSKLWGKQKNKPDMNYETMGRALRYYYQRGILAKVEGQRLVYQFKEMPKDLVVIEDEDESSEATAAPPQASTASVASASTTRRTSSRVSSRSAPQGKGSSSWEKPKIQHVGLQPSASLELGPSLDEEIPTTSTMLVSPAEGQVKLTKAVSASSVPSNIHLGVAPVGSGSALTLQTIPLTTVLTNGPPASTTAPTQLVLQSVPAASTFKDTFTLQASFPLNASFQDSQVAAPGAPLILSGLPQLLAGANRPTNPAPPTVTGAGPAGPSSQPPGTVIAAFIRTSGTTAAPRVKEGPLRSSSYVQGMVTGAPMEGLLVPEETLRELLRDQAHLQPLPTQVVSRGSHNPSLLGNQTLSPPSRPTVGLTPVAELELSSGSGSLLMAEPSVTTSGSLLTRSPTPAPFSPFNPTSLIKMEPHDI
How it was run: as §1

ELK4 = molecular target: T3, ELK4 (Homo sapiens, UniProt P28324-2 1-405)
T3 sequence: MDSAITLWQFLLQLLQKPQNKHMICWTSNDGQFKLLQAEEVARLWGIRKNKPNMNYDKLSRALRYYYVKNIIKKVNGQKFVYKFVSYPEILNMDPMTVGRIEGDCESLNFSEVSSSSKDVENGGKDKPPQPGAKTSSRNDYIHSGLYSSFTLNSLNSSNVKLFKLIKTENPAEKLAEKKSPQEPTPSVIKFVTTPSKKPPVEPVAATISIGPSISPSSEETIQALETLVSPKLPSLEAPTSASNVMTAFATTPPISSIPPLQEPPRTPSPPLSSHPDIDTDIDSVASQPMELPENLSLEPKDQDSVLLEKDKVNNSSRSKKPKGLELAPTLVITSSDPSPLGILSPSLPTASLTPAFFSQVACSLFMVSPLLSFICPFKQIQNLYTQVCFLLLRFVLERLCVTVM
How it was run: as §1

ETV2 = molecular target: T4, ETV2 (Homo sapiens, UniProt O00321 1-342)
T4 sequence: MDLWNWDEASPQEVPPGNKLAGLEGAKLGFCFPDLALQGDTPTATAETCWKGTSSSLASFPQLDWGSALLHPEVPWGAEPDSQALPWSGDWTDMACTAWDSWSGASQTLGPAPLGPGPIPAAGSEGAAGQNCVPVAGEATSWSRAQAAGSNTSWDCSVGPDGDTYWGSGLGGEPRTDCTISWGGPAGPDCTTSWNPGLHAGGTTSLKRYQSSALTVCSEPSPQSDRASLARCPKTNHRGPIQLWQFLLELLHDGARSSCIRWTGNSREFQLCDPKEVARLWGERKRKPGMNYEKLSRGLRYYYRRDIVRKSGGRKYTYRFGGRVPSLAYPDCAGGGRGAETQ
How it was run: as §1

ERF = molecular target: T5, ERF (Homo sapiens, UniProt P50548 1-548)
T5 sequence: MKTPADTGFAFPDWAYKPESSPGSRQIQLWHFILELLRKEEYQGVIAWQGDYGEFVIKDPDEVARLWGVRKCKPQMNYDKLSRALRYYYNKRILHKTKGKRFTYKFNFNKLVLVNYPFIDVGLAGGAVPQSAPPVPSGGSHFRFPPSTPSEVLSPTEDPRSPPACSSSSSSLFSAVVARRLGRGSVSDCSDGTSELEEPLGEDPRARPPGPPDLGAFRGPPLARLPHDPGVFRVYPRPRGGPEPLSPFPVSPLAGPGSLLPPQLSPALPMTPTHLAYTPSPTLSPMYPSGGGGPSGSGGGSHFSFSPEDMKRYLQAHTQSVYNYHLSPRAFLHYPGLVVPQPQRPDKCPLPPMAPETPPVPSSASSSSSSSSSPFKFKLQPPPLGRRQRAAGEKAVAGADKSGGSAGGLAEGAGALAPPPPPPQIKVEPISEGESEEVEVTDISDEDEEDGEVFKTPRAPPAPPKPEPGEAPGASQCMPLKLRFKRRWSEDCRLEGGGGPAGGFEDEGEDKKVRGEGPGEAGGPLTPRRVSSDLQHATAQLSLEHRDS
How it was run: as §1

ETV6 = ETV6 (Homo sapiens, UniProt P41212 1-452)
Sequence of ETV6 (P41212 whole entry): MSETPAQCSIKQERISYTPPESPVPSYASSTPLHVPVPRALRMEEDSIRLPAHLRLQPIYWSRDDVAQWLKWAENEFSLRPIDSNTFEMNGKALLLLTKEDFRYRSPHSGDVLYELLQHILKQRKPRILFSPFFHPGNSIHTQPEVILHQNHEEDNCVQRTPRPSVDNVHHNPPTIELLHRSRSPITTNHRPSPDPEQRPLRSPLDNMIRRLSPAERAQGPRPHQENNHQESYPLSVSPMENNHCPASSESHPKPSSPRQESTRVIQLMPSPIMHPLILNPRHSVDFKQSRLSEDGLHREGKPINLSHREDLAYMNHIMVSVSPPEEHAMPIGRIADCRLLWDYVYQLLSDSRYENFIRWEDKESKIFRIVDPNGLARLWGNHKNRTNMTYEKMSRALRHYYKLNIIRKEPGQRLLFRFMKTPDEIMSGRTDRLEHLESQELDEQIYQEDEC
How it was run: as §1

ELF3 = molecular target: T6, ELF3 (Homo sapiens, UniProt P78545 1-371)
T6 sequence: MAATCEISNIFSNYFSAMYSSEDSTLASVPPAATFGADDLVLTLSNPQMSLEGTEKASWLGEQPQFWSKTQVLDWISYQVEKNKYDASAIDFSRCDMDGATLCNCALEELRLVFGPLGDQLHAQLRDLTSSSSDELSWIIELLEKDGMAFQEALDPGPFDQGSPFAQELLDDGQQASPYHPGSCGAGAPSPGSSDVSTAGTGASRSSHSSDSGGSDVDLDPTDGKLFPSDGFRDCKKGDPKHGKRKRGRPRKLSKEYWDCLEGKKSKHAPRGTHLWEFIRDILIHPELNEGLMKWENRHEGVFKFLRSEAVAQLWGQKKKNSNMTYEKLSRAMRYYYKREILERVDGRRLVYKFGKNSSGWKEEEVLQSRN
How it was run: as §1

ETV3L = molecular target: T7, ETV3L (Homo sapiens, UniProt Q6ZN32 1-361)
T7 sequence: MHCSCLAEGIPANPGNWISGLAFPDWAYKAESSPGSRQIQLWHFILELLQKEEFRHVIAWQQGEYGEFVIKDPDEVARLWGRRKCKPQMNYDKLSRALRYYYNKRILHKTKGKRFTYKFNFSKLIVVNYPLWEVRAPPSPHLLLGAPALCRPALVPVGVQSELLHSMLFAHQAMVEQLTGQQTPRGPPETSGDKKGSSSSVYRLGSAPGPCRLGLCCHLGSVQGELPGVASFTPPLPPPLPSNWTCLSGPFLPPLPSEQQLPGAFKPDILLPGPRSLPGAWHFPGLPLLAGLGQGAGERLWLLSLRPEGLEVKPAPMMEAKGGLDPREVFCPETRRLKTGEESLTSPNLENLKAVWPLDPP
How it was run: as §1

ETS2 = molecular target: T8, ETS2 (Homo sapiens, UniProt P15036 1-469)
T8 sequence: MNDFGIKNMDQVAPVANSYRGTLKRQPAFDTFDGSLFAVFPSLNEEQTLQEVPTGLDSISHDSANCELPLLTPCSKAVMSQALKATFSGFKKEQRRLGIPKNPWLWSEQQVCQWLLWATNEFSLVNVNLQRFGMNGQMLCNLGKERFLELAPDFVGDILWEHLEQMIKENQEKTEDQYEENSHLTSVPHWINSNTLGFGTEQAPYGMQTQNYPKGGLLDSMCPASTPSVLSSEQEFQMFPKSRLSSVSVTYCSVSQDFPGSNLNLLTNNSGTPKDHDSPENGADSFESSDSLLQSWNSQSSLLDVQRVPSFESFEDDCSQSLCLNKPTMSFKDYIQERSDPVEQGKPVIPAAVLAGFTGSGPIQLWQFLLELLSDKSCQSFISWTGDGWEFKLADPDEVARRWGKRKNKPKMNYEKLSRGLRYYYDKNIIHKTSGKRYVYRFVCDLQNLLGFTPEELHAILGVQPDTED
How it was run: as §1

SPDEF = molecular target: T9, SPDEF (Homo sapiens, UniProt O95238 1-335)
T9 sequence: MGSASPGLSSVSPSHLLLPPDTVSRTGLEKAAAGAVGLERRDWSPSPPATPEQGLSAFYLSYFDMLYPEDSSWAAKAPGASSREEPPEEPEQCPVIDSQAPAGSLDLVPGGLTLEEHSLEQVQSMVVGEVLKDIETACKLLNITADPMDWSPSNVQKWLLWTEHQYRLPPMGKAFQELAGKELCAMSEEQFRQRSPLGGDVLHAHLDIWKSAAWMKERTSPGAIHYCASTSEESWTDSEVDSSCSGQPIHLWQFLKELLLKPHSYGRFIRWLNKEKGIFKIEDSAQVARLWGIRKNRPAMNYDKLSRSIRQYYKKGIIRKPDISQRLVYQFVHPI
How it was run: as §1

ETV7 = molecular target: T10, ETV7 (Homo sapiens, UniProt Q9Y603 1-341)
T10 sequence: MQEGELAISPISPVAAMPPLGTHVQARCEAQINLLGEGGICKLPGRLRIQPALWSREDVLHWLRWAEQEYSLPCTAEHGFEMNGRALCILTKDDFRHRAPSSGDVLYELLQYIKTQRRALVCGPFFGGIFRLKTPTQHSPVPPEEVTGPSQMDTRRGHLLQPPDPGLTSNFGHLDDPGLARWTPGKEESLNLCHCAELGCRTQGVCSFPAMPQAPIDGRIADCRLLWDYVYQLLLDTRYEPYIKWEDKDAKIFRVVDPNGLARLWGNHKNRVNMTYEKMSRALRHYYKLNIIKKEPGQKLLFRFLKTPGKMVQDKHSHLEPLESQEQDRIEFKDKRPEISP
How it was run: as §1

ELF5 = molecular target: T11, ELF5 (Homo sapiens, UniProt Q9UKW6-2 1-255)
T11 sequence: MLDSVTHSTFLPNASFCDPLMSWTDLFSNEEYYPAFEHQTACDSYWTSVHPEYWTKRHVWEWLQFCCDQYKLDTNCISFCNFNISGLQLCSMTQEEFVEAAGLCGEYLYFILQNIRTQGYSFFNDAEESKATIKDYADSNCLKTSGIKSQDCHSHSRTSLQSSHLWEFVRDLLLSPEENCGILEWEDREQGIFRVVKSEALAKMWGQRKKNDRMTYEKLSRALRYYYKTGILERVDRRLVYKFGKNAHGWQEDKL
How it was run: as §1

## GCAACA
ELK1
  binding signal: 1.03 fold enrichment (6-mer frequency, TF over GST control)
GABPA
  binding signal: 1.08 fold enrichment (6-mer frequency, TF over GST control)
ELF4
  binding signal: 1.06 fold enrichment (6-mer frequency, TF over GST control)
ELK4
  binding signal: 1.08 fold enrichment (6-mer frequency, TF over GST control)
ETV2
  binding signal: 1.03 fold enrichment (6-mer frequency, TF over GST control)
ERF
  binding signal: 1.01 fold enrichment (6-mer frequency, TF over GST control)
ETV6
  binding signal: 1.03 fold enrichment (6-mer frequency, TF over GST control)

## AGGTAC
ELF4
  binding signal: 1.01 fold enrichment (6-mer frequency, TF over GST control)

## GTGGTC
ELK4
  binding signal: 1.06 fold enrichment (6-mer frequency, TF over GST control)

## GAATGC
ELF4
  binding signal: 1.05 fold enrichment (6-mer frequency, TF over GST control)
ETV2
  binding signal: 1.04 fold enrichment (6-mer frequency, TF over GST control)
ELF3
  binding signal: 1.06 fold enrichment (6-mer frequency, TF over GST control)
ERF
  binding signal: 1.04 fold enrichment (6-mer frequency, TF over GST control)
ETV3L
  binding signal: 1.01 fold enrichment (6-mer frequency, TF over GST control)
ETS2
  binding signal: 1.05 fold enrichment (6-mer frequency, TF over GST control)
SPDEF
  binding signal: 1.04 fold enrichment (6-mer frequency, TF over GST control)
ETV7
  binding signal: 1.03 fold enrichment (6-mer frequency, TF over GST control)
ELF5
  binding signal: 1.07 fold enrichment (6-mer frequency, TF over GST control)
ETV6
  binding signal: 1.01 fold enrichment (6-mer frequency, TF over GST control)
